Laboratory results taken from the antibiotic and cytotoxicity screens of Wong et al. (2023).
In all, about 39,000 compounds went through this assay and about 1,500 (3.8%) were called active. This is one part of a sample in which actives are shown more often than they occur.

What follows are molecules tested on HSkMC (human skeletal muscle cells) (assay: cytotoxicity call (relative viability < 0.9)). Details: 10 µM.

Row | SMILES | cytotoxicity call
1 | COC(=O)C1=C(C)NC(C)=C(C(=O)OCCN2CCN(C(c3ccccc3)c3ccccc3)CC2)C1c1cccc([N+](=O)[O-])c1 (configuration not stated) | inactive
2 | CCOC(=O)Cn1cccc2oc(=O)nc1-2 | inactive
3 | COc1ccc(NC(=O)Nc2ccc3c(c2)C(=O)N([C@@H](C)CO)C[C@H](C)[C@H](CN(C)CC2CCCCC2)OCCCC[C@H](C)O3)cc1 | inactive
4 | CCNC(=O)C[C@@H]1C=C[C@H](NC(=O)C2CCOCC2)[C@H](CO)O1 | inactive
5 | C[C@H]1CN([C@@H](C)CO)S(=O)(=O)c2ccc(C3=CCCC3)cc2O[C@@H]1CN(C)C(=O)c1cnccn1 | inactive
6 | COc1ccc(S(=O)(=O)Nc2ccc3c(c2)CC(=O)N([C@H](C)CO)C[C@@H](C)[C@H](CN(C)Cc2ccc(Oc4ccccc4)cc2)O3)cc1 | active
7 | C[C@@H]1CCCCO[C@@H](CN(C)C(=O)Cc2ccccc2)[C@H](C)CN([C@@H](C)CO)C(=O)c2cc(NC(=O)C3CCCCC3)ccc2O1 | inactive
8 | Cc1nc2ccccc2n1Cc1ccc(Cl)cc1 | inactive
9 | O=C(NO)c1cccnc1 | inactive
10 | O=C(C[C@@H]1CC[C@H]2[C@@H](COC[C@@H](O)CN2S(=O)(=O)c2cccc(Cl)c2)O1)NCCCN1CCOCC1 | inactive
11 | CN(C)Cc1cn(CC[C@@H]2CC[C@H](N)[C@H](CO)O2)nn1 | inactive
12 | C[C@@H]1CN([C@H](C)CO)C(=O)c2cc(NS(=O)(=O)c3cccs3)ccc2O[C@@H]1CN(C)S(=O)(=O)c1cccs1 | inactive
13 | CCn1ncc(Br)c1CN | inactive
14 | COc1cc(CO)c(CC(=O)NN)cc1OC | inactive
15 | C[C@@H]1CN([C@@H](C)CO)C(=O)c2cc(NS(=O)(=O)c3ccc(Cl)cc3)ccc2O[C@@H]1CN(C)Cc1ccc(Cl)c(Cl)c1 | active
16 | CCCC(=O)Nc1nc2[nH]c(C)cc(=O)n2n1 | inactive
17 | CO[C@@H]1CN(C)C(=O)c2cc(NS(=O)(=O)c3ccccc3C)ccc2OC[C@H](C)N(S(C)(=O)=O)C[C@H]1C | inactive
18 | C[C@@H]1CCCCO[C@H](CN(C)C(=O)c2ccncc2)[C@@H](C)CN([C@H](C)CO)C(=O)c2cc(NC(=O)CCCCCC(=O)Nc3ccccc3N)ccc2O1 | inactive
19 | COc1cc(C(=O)NCCCN2CCCN(CCCNC(=O)c3cc(OC)c(OC)c(OC)c3)CC2)cc(OC)c1OC | inactive
20 | C[C@H](CO)N1C[C@H](C)[C@@H](CN(C)Cc2ccc(Cl)c(Cl)c2)Oc2ccc(NC(=O)Nc3ccc(F)cc3)cc2CC1=O | active
21 | C[C@H](CO)N1C[C@H](C)[C@@H](CN(C)Cc2cccc(C(=O)Nc3ccccc3N)c2)OCc2ccccc2-c2c(n(C)c3ccccc23)C1=O | inactive
22 | Cc1ncc([N+](=O)[O-])n1C | inactive
23 | C[C@@H]1CCCCO[C@@H](CN(C)C(=O)Nc2ccc(C(F)(F)F)cc2)[C@H](C)CN([C@H](C)CO)C(=O)c2cc(NS(=O)(=O)c3ccc(F)cc3)ccc2O1 | inactive
24 | Cc1ccc(S(=O)(=O)Nc2ccc3c(c2)C(=O)N([C@@H](C)CO)C[C@H](C)[C@@H](CN(C)Cc2ccc(Oc4ccccc4)cc2)O3)cc1 | inactive

Row | SMILES | cytotoxicity call
25 | Cc1noc(C)c1S(=O)(=O)Nc1ccc2c(c1)C(=O)N([C@H](C)CO)C[C@H](C)[C@H](CN(C)C(=O)Nc1ccc(C(F)(F)F)cc1)OCCCC[C@H](C)O2 | active
26 | COc1ccc(NC(=O)N(C)C[C@H]2OCCCC[C@H](C)Oc3ccc(NS(=O)(=O)c4ccc(C)cc4)cc3C(=O)N([C@@H](C)CO)C[C@H]2C)cc1 | inactive
27 | C[C@H]1CN([C@@H](C)CO)C(=O)c2cc(C#Cc3ccccc3F)cnc2O[C@@H]1CN(C)S(=O)(=O)c1ccccc1F | inactive
28 | COc1ccc(cc1)CN1C[C@]2(CCN(CC2)C(=O)Nc2cccc(c2)F)c2c([nH]c3cc(ccc23)OC)[C@@H]1CO | inactive
29 | CC(C)CC#Cc1cnc2c(c1)C(=O)N([C@@H](C)CO)C[C@@H](C)[C@@H](CN(C)S(=O)(=O)c1cn(C)cn1)O2 | inactive
30 | COc1ccc(CN(C)C[C@@H]2Oc3ccc(NC(=O)C4CC4)cc3CC(=O)N([C@H](C)CO)C[C@@H]2C)cc1 | inactive
31 | O=C(C[C@@H]1C=C[C@H](NC(=O)c2ccncc2)[C@@H](CO)O1)NCc1ccncn1 | inactive
32 | O=C(C[C@@H]1CC=CC[C@@H](NC(=O)OCC2c3ccccc3-c3ccccc32)C(=O)OC[C@H](Cc2ccccc2)NC1=O)N[C@H](CO)Cc1ccccc1 | inactive
33 | C[C@@H]1CN([C@H](C)CO)C(=O)Cc2cc(NC(=O)Nc3ccccc3)ccc2O[C@@H]1CN(C)Cc1ccc(C(F)(F)F)cc1 | active
34 | OC[C@H]1CC[C@@H]2O[C@H](CCc3ccc(C#CCc4ccccc4)cc3)[C@@H](n3cc(-c4ccccc4)nn3)C[C@@H]2O1 | inactive
35 | CCC(=O)N1CCN(c2ccc(-n3c(=O)ccc4cnc5ccc(-c6cnc7ccccc7c6)cc5c43)cc2C(F)(F)F)CC1 | active
36 | CCS(=O)(=O)NCC[C@@H]1CC[C@@H](NC(=O)Cc2ccccn2)[C@H](CO)O1 | inactive
37 | Cc1ccc(S(=O)(=O)Nc2ccc3c(c2)C(=O)N([C@H](C)CO)C[C@@H](C)[C@@H](CN(C)Cc2ccc(Oc4ccccc4)cc2)O3)cc1 | active
38 | COc1ccc2c3c([nH]c2c1)[C@H](CO)N(C[C@]13CN(CCc2ccccc2)C1)C(=O)CN1CCOCC1 | inactive
39 | C[C@H](CO)N1C[C@H](C)[C@H](CN(C)C(=O)Nc2ccc(F)cc2)Oc2c(NC(=O)Nc3cccc4ccccc34)cccc2C1=O | inactive
40 | C[C@@H]1CCCCO[C@H](CN(C)C(=O)CCC(F)(F)F)[C@H](C)CN([C@@H](C)CO)C(=O)c2cc(NS(=O)(=O)c3ccc(Cl)cc3)ccc2O1 | inactive
41 | COc1ccccc1-c1cnc2c(c1)C(=O)N([C@H](C)CO)C[C@@H](C)[C@H](CN(C)C(=O)c1ccncc1)O2 | inactive
42 | Cc1ccc(S(=O)(=O)N(C)C[C@H]2Oc3c(NC(=O)Nc4ccc(C(F)(F)F)cc4)cccc3C(=O)N([C@@H](C)CO)C[C@H]2C)cc1 | active
43 | C[C@H]1CN([C@@H](C)CO)C(=O)c2cc(NS(=O)(=O)c3ccccc3)ccc2O[C@@H]1CN(C)S(=O)(=O)c1ccc(F)cc1 | inactive
44 | Cc1cc(C)nc(NS(=O)(=O)c2ccc(NC(=O)c3cccn(OCc4ccc(F)cc4)c3=O)cc2)n1 | inactive
45 | C[C@@H]1CN([C@@H](C)CO)C(=O)c2cc(NC(=O)Nc3ccc(F)cc3)ccc2O[C@H]1CN(C)Cc1ccc(C(F)(F)F)cc1 | active
46 | CCC(C)n1ncn(-c2ccc(N3CCN(c4ccc(OCC5COC(Cn6cncn6)(c6ccc(Cl)cc6Cl)O5)cc4)CC3)cc2)c1=O.Cl.Cl (configuration not stated) | inactive
47 | Cc1noc(C)c1NC(=O)Nc1cccc2c1O[C@@H](CN(C)C(=O)NC(C)C)[C@@H](C)CN([C@H](C)CO)C2=O | inactive
48 | COc1ccc(CN(C)C[C@H]2Oc3ccc(NC(=O)C4CC4)cc3CC(=O)N([C@@H](C)CO)C[C@@H]2C)cc1 | inactive

Row | SMILES | cytotoxicity call
49 | C=CC[C@@H](CC(=O)N(CCO)Cc1ccccc1)C(=O)N[C@H](COC(=O)[C@@H](CC=C)Cc1ccc(F)cc1)Cc1c[nH]c2ccccc12 | active
50 | COCC#Cc1cnc2c(c1)C(=O)N([C@@H](C)CO)C[C@@H](C)[C@H](CN(C)C(=O)c1cnccn1)O2 | inactive
51 | C[C@@H]1CN([C@@H](C)CO)C(=O)Cc2cc(NC(=O)CCC(F)(F)F)ccc2O[C@@H]1CN(C)S(=O)(=O)c1ccccc1 | inactive
52 | Cc1noc(C)c1NC(=O)Nc1cccc2c1O[C@H](CN(C)S(C)(=O)=O)[C@@H](C)CN([C@H](C)CO)C2=O | inactive
53 | COc1ccc(CN(C)C[C@H]2OCCCC[C@@H](C)Oc3ccc(NC(=O)Nc4cccc5ccccc45)cc3C(=O)N([C@H](C)CO)C[C@@H]2C)cc1 | active
54 | COc1ccc(NC(=O)Nc2cccc3c2O[C@@H](CN(C)Cc2ccc(Oc4ccccc4)cc2)[C@H](C)CN([C@H](C)CO)C3=O)cc1 | inactive
55 | CCCN(C)C[C@H]1OCCCC[C@@H](C)Oc2ccc(NC(=O)C3CCCCC3)cc2C(=O)N([C@H](C)CO)C[C@@H]1C | inactive
56 | C[C@@H]1CCCCO[C@@H](CN(C)C(=O)C2CCCCC2)[C@@H](C)CN([C@@H](C)CO)C(=O)c2cc(NC(=O)Cc3ccccc3)ccc2O1 | inactive
57 | COc1ccc(S(=O)(=O)N(C)C[C@@H]2OCc3cn(nn3)CCCC(=O)N([C@@H](C)CO)C[C@H]2C)cc1 | inactive
58 | CC1=C(C)C(=O)C(CCCCCCCCCC[P+](c2ccccc2)(c2ccccc2)c2ccccc2)=CC1=O | active
59 | COc1ccc(-c2oc3cc(O[C@@H]4O[C@@H](C)[C@H](O)[C@@H](O)[C@H]4O)cc(O)c3c(=O)c2O[C@@H]2O[C@H](CO)[C@@H](O)[C@H](O)[C@H]2O)cc1 | inactive
60 | C[C@H]1CN([C@@H](C)CO)C(=O)c2cc(C#CC3(O)CCCC3)cnc2O[C@H]1CN(C)C(=O)C1CCCCC1 | inactive
61 | C[C@H]1CCCCO[C@H](CN(C)C(=O)C2CCCCC2)[C@@H](C)CN([C@@H](C)CO)C(=O)c2cc(NS(=O)(=O)c3ccc(Cl)cc3)ccc2O1 | active
62 | C[C@@H]1CN([C@@H](C)CO)C(=O)c2cc(NC(=O)NC3CCCCC3)ccc2O[C@@H](C)CCCCO[C@H]1CN(C)C(=O)CCC(F)(F)F | inactive
63 | C[C@H](CO)N1C[C@H](C)[C@@H](CN(C)C(=O)Nc2ccc(F)cc2)Oc2ccc(NC(=O)Cn3cnnn3)cc2C1=O | inactive
64 | CC(=NNC(=O)c1nnn(-c2nonc2N)c1CN1CCC(C)CC1)c1cccc(Br)c1 | inactive
65 | Cc1ccc(S(=O)(=O)Nc2ccc3c(c2)CC(=O)N([C@H](C)CO)C[C@@H](C)[C@@H](CN(C)Cc2ccc(-c4ccccc4)cc2)O3)cc1 | active
66 | C[C@H](CO)N1C[C@H](C)[C@@H](CN(C)C(=O)c2ccncc2)Oc2cc(-c3cccc(C#N)c3)ccc2S1(=O)=O | inactive
67 | C=CC(=O)NCCCCNC(=O)C=C | inactive
68 | COc1ccc(NC(=O)Nc2ccc3c(c2)CC(=O)N([C@H](C)CO)C[C@H](C)[C@H](CN(C)Cc2ccc(C(F)(F)F)cc2)O3)cc1 | inactive
69 | C[C@H]1CCCCO[C@H](CN(C)Cc2ccc(Cl)c(Cl)c2)[C@@H](C)CN([C@@H](C)CO)C(=O)c2cc(NC(=O)CCC(F)(F)F)ccc2O1 | inactive
70 | C[C@@H]1CCCCO[C@H](CN(C)Cc2ccc(C(F)(F)F)cc2)[C@@H](C)CN([C@H](C)CO)C(=O)c2cc(NC(=O)NC3CCCCC3)ccc2O1 | inactive
71 | C[C@@H]1CN([C@@H](C)CO)C(=O)c2ccccc2-c2ccccc2CO[C@@H]1CN(C)Cc1ccc(Cl)c(Cl)c1 | inactive
72 | COc1ccc2c3c([nH]c2c1)[C@@H](CO)N(C[C@]13CCN(CC1)C(=O)Nc1ccccc1)C(=O)Nc1ccc(cc1)F | inactive
